# Compound activity from PubChem BioAssay.
# PABP1 MLLE inh: inhibitors of microRNA-mediated deadenylation, human PABP1 MLLE binding; P11940; actives 0.36% (n = 360,000); inhibition, % at 20 µM; GST-MLLE / FITC-PAM2 fluorescence polarization; in the data active means inhibition above about 35%, passing the limit was not always enough;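 further: plate controls were DMSO wells with GST-MLLE for no effect and wells lacking GST-MLLE protein for full effect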
# SUMO HTRF inh: inhibitors of human SUMOylation (UBC9). P63279. HTRF SUMOylation assay, SAE1/SAE2 + UBC9, in vitro. inhibition, % at 35 µM. actives 0.36% (n = 290,000). AID 2006; in the data active means inhibition above about 50%, passing the limit was not always enough; inconclusive means no clear call, values can overlap the other calls
# Target sequence (P63279 whole entry, looked up): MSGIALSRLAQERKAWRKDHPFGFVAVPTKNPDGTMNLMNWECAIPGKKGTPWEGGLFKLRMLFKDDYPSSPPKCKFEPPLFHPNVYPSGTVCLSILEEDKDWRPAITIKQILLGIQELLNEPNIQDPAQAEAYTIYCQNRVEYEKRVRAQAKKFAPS
# Efflux pump mplx: inhibitors of Candida antifungal efflux pumps expressed in yeast. actives 0.44% (n = 330,000). AID 485275. S. cerevisiae Candida pump triplex, Nile Red efflux. inhibition, % at 10 µM;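 active means plate passing quality check with inhibition over a set limit, or well fluorescence over plate mean plus 4 SD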;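 further: Nile Red retained in pooled yeast measured as flow cytometry median fluorescence; 0% = buffer negative control and 100% = Enniatin B positive control; higher means more Nile Red kept so more efflux inhibition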
# PABP polyA inh: PABP-poly(A) binding inhibition. P11940. PABP-poly(A) RNA binding, fluorescence polarization. inhibition, % at 35 µM. actives 1% (n = 290,000);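 further: calls also rest on retests at 20 µM and on dose response follow-up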
# ALR H2O2 inh: inhibitors of human sulfhydryl oxidase ALR; P55789; purified ALR, DTT oxidation, H2O2 HRP-luminol luminescence; inhibition, % (test concentration not listed); actives 3.8% (n = 290,000); AID 485317;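 active means mean replicate inhibition above about 79%, with every replicate also reaching it, limit read from the data; inconclusive means only one of the two criteria met; inactive means mean below limit and not every replicate reaching it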
# Target sequence (P55789 whole entry, looked up): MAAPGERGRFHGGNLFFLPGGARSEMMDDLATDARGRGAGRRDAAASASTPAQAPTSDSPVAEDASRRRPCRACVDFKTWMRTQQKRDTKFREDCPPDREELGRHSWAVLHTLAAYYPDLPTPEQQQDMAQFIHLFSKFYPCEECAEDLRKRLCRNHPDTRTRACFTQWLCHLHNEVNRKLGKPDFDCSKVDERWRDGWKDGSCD
# eIF4H inh: inhibitors of RNA binding by human eIF4H. Q15056. eIF4H fluorescence polarization binding assay. inhibition, % at 35 µM. AID 2012. actives 0.94% (n = 290,000);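 further: calls also rest on retests at 20 µM and on dose response follow-up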
# Cmpd fluor yeast: compound fluorescence in yeast efflux pump counter-screen. shares compounds with Efflux pump mplx. S. cerevisiae AD/pABC3, flow cytometry. fluorescence ratio to DMSO, % at 10 µM. actives 4% (n = 1,700);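 active means fluorescence ratio to DMSO above its plate's cutoff, the plate mean ratio plus 5 SD, cut at about 210% in these data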;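 further: unstained yeast with no Nile Red so the signal is compound autofluorescence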
# CaMdr1 efflux inh: blocks the Candida albicans Mdr1 efflux pump in yeast. S. cerevisiae AD/CaMDR1, Nile Red efflux, flow cytometry. AID 588518. shares compounds with Efflux pump mplx. actives 1% (n = 1,700). inhibition, % at 10 µM; in the data active means inhibition above about 26%;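 further: 0% = DMSO vehicle and 100% = reference inhibitor; higher means more Nile Red retained so more efflux inhibition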
# CaCdr2 efflux inh: inhibitors of Candida albicans Cdr2 efflux pump; actives 4% (n = 1,700); S. cerevisiae AD/CaCDR2, Nile Red retention, flow cytometry; shares compounds with Efflux pump mplx; AID 588520; Nile Red retention ratio vs DMSO, % at 10 µM; in the data active means Nile Red retention ratio vs DMSO above about 190%;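 further: higher ratio means more blocking of Cdr2 efflux of the dye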
# Cdr1 pump inh: Candida Cdr1 efflux pump inhibition; actives 1% (n = 1,700); inhibition, % at 10 µM; shares compounds with Efflux pump mplx; S. cerevisiae AD/CaCDR1, Nile Red efflux, flow cytometry;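 active means inhibition above the screen-wide mean plus twice its standard deviation, cut at about 32% in these data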
# The depositor's hits bear a star; ? = inconclusive; . = not tested or not shown. Compounds with a hit are over-represented: about 4.7% of the library has one in this group of screens. Unless noted, how the calls were made is not given here.
SMILES,PABP1 MLLE inh,SUMO HTRF inh,Efflux pump mplx,PABP polyA inh,ALR H2O2 inh,eIF4H inh,Cmpd fluor yeast,CaMdr1 efflux inh,CaCdr2 efflux inh,Cdr1 pump inh
COc1cc(/C(C#N)=C/c2cccc3ccccc23)c([N+](=O)[O-])cc1OC,2,-14,5.5*,2,-9,1,101,0,91,0
CN(C(=O)CSc1nnc(-c2ccco2)n1C)C1CCCCC1,7,.,.,.,.,.,.,.,.,.
O=C(c1ccc(Cn2cc(Cl)c([N+](=O)[O-])n2)cc1)N1CCN(Cc2ccccc2)CC1,6,11,0,-5,-3,-6,.,.,.,.
Nc1c(Cl)ncnc1N1CCCC1,3,16,0,3,.,5,.,.,.,.
COc1cc(/C=C/C(=O)c2ccc(O)cc2)ccc1OCC#N,-3,-17,11*,-2,60,1,95,0,108,0
O=C(NCCCC1CCCC1)C1CCC(=O)N(Cc2ccc(Cl)cc2)C1 (stereo not given),15,-8,6.4*,8,5,-8,98,0,97,0
COc1ccc([C@@H]2Sc3ccccc3N(CCN(C)C)C(=O)[C@@H]2OC(C)=O)cc1,7,7,0,3,-27,0,114,0,114,0
CCCOc1ccc(/C=c2\sc3nc(-c4ccco4)nn3c2=O)cc1OCC,24,2,0,4,1,52,97,0,89,0
COc1ccc(/C=C/c2ccccc2)cc1[C@H]1[C@H]2C=CC[C@@H](C)[C@@H]2C(=O)N1Cc1ccccc1,-10,22,0,-4,2,-1,.,.,.,.
COc1ccc(Nc2ncccc2C(=O)NCc2ccccc2)cc1,8,-14,0,-1,32,5,.,.,.,.
CN(C)/C(CN1CCN(C=O)CC1)=C1\N=C(c2ccccc2)OC1=O,4,22,0.5*,2,23,1,98,0,94,0
CC(C)c1cccc(OCCN2CCCC2)c1,3,6,0,2,-13,5,.,.,.,.
O=C(CCNC(=O)C1CCN(S(=O)(=O)c2ccc(F)cc2)CC1)Nc1nccs1,-6,.,0,.,0,.,.,.,.,.
C/C(=N\NC(=O)CC(C)C)c1ccc(N2CCCCC2)cc1,-3,-11,0,-9,4,2,.,.,.,.
CCc1nnc(NS(=O)(=O)c2ccc(NC(=O)c3ccccc3OC)cc2)s1,-5,10,0,4,1,-18,.,.,.,.
CCCc1nnc(-c2cc(OC)c(OC)c(OC)c2)o1,9,-7,1.9*,5,-5,4,105,0,106,0
Cn1cccc1/C=C1\SC(=S)N(NC(=O)c2ccc(F)cc2)C1=O,-155,5,0,?,.,?,92,0,87,0
Cn1c(=O)c2[nH]c(C(O)c3ccc(Cl)cc3)nc2n(C)c1=O (stereo not given),2,.,.,.,.,.,.,.,.,.
COc1ccc2cc(C#N)c(N3CCN(Cc4nnnn4CCC(C)C)CC3)nc2c1,-2,-22,0.7*,9,-10,-13,118,0,116,0
CCn1c(SCC(=O)NC2CC2)nnc1-c1ccc(C)cc1,-3,1,0,0,2,-3,.,.,.,.
CCOC(=O)C1(C(F)(F)F)N=C(c2cccnc2)OC(N2CCCCC2)=N1 (stereo not given),3,-8,5.5*,-4,-5,7,104,0,116,0
Cc1cc(C)c(-c2csc(NC(=O)/C=C/c3cccs3)n2)c(C)c1,-2,0,23*,1,-10,-12,105,0,91,0
O=C(NCc1ccncc1)c1ccc(N2CCCC2)c([N+](=O)[O-])c1,-1,-8,0,3,-4,105,.,.,.,.
COc1cc(O)c2c(c1)OC(C)(C)CC2=O,-10,-1,0,11,.,7,.,.,.,.
C=CCN1C(=O)c2ccc(C(=O)N(CC)CC(=O)Nc3c(F)cccc3F)cc2C1=O,3,.,0,.,3,.,.,.,.,.
SMILES,PABP1 MLLE inh,SUMO HTRF inh,Efflux pump mplx,PABP polyA inh,ALR H2O2 inh,eIF4H inh,Cmpd fluor yeast,CaMdr1 efflux inh,CaCdr2 efflux inh,Cdr1 pump inh
CCN(C(=O)CSc1nnc(C)n1-c1ccccc1)C1CCS(=O)(=O)C1 (stereo not given),-15,10,0,6,.,-6,.,.,.,.
CN(C)c1ncnc2c1ncn2[C@H]1CN(Cc2cccnc2)C[C@@H](CO)O1,0,.,.,.,.,.,.,.,.,.
Cc1ccc(Cn2nnc3c(=O)[nH]c(C4CCN(S(=O)(=O)c5ccc(F)cc5)CC4)nc32)cc1,13,12,0,5,-3,5,100,0,116,0
CC1CN(C(=S)NC(=O)C2CCCCC2)CC(C)O1 (stereo not given),8,-5,0,2,29,3,.,.,.,.
CC(/C=C/c1ccccc1)=N\Nc1nc(C)cc(C)n1,-7,14,5.5*,-5,2,7,100,0,112,0
Cc1ccc(-n2nc3ccc(N)cc3n2)cc1Cl,-2,25,0,10,-1,33,.,.,.,.
CC(C)Oc1ccc(CNS(=O)(=O)c2csc(C(N)=O)c2)cc1,-9,-5,0,-3,-1,-4,.,.,.,.
CCO[C@@H]1OC(C(=O)N2CCCCCCC2)=C[C@H](c2cn(C(C)=O)c3ccccc23)[C@H]1CCCO,2,2,0,0,-6,2,.,.,.,.
C[C@H]1COC2=C1C(=O)C(=O)c1c2ccc2c1CCCC2(C)C,19,42,0,44,7,60,.,.,.,.
COc1cc(/C=N/NC(=O)COc2ccc(C)cc2)ccc1OC(=O)c1cccs1,-21,-16,2.1*,0,-4,0,87,0,98,0
CNc1nc(-c2ccc3c(c2)CCN3C(=O)CC(C)(C)C)c(C)s1,-44,-10,0,-6,44,-13,.,.,.,.
Cc1cc(C)c(C)c(S(=O)(=O)N2CCC(C(=O)NC3=NCCS3)CC2)c1C,14,.,0,.,.,.,.,.,.,.
